Data reported in PubChem BioAssay (Tox21).
Inconclusive results are not listed. Calls of active or inactive are those of the source. Unless noted, the call rests on the fitted dose curve.

Legend:
[1] = qHTS assay to identify small molecule agonists of the vitamin D receptor (VDR) signaling pathway - cell viability counter screen (AID 743224; active means well fitted curve in the direction sought with a large enough effect in the repeat runs; an effect the other way counts as inactive or inconclusive; further: series mostly up to about 63 µM; on the % scale 0 is the no-effect control and ±100 the full control effect; nearly all actives have a fitted effect of over 50% in size)
Summary of the method: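 VDR-bla cells were preincubated 4 h at 37C/5% CO2, then exposed to compounds for 16 h. After the 2 h room-temperature bla FRET read, CellTiter-Glo was added to the same wells and luminescence read after 30 min.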

[2] = qHTS assay to identify small molecule antagonists of the vitamin D receptor (VDR) signaling pathway - cell viability counter screen (AID 743225; active means well fitted curve in the direction sought with a large enough effect in the repeat runs; an effect the other way counts as inactive or inconclusive; further: on the % scale 0 is the no-effect control and ±100 the full control effect; nearly all actives have a fitted effect of over 50% in size)
Summary of the method: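 Parallel cytotoxicity test: VDR-UAS-bla HEK 293T, 3 nM (final) 1-alpha,25-dihydroxyvitamin D3 with test compound, 16 h, 37C. Endpoint is CellTiter-Glo luminescence in the same wells.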

[3] = qHTS assay to identify small molecule agonists of the NFkB signaling pathway (AID 1159509; active means well fitted curve in the direction sought with a large enough effect in the signal ratio in the repeat runs, not every such curve was filed as active; the % refers to the signal ratio; further: series mostly up to about 61 µM; on the % scale 0 is the no-effect control and ±100 the full control effect)
Summary of the method: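 NFkB-bla ME-180 cells carry a beta-lactamase reporter under an NF-kB response element. They were plated overnight, then exposed to compounds for 5 h at 37 C. Read-out is LiveBLAzer FRET after 1.5 hr at room temperature (405 nm excitation; 460/530 nm emission).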

[4] = qHTS assay to identify small molecule agonists of the NFkB signaling pathway - cell viability counter screen (AID 1159515); further: series mostly up to about 61 µM; on the % scale 0 is the no-effect control and ±100 the full control effect; nearly all actives have a fitted effect of over 55% in size
Summary of the method: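 NFkB-bla ME-180 cells, 2,000/well, were plated overnight at 37 C, 5% CO2, then exposed to compounds in DMSO for 5 hr. After the bla FRET read, CellTiter-Glo was added to the same wells; luminescence was read after 30 min at room temperature.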

[5] = qHTS assay to identify small molecule agonists of the endoplasmic reticulum stress response signaling pathway (AID 1159516; active means well fitted activation curve with a large enough effect in the signal ratio in the repeat runs, not every such curve was filed as active; the % refers to the signal ratio; further: on the % scale 0 is the no-effect control and ±100 the full control effect)
Summary of the method: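 CellSensor ESRE-bla HeLa cells, carrying a beta-lactamase reporter driven by the ER stress response element, were plated overnight and exposed to compounds for 5 hr at 37 C. Reporter activity was read as FRET substrate fluorescence after 2 hr at room temperature.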

[6] = qHTS assay to identify small molecule agonists of the endoplasmic reticulum stress response signaling pathway - cell viability counter screen (AID 1159517); further: series mostly up to about 61 µM; on the % scale 0 is the no-effect control and ±100 the full control effect; nearly all actives have a fitted effect of over 50% in size
Summary of the method: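 ESRE-bla HeLa cells, 1,500 per well, seeded overnight then treated with compounds for 5 hr at 37 C. After the beta-lactamase read, viability in the same wells is measured by CellTiter-Glo luminescence after 30 min at room temperature.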

[7] = qHTS assay to identify small molecule antagonists of the retinoid-related orphan receptor gamma (ROR-gamma) signaling pathway - cell viability counter screen (AID 1159520; active means well fitted curve in the direction sought with a large enough effect in the repeat runs; an effect the other way counts as inactive or inconclusive; further: on the % scale 0 is the no-effect control and ±100 the full control effect; nearly all actives have a fitted effect of over 50% in size)
Summary of the method: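 Tet-on ROR gamma CHO cells were given compounds for 2 hr, then doxycycline hyclate at 1 uM final, and incubated 16 hr at 37 C. Viability was measured as ATP content by CellTiter-Glo luminescence.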

[8] = molecular target: Nuclear receptor ROR-gamma (Homo sapiens) (UniProt P51449); assay: qHTS assay to identify small molecule antagonists of the retinoid-related orphan receptor gamma (ROR-gamma) signaling pathway (AID 1159521; active means well fitted curve in the direction sought with a large enough effect in the repeat runs; an effect the other way counts as inactive or inconclusive)
Summary of the method: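 Decreased RORE-driven luciferase luminescence indicates antagonism. Tet-on RORγ CHO cells received compound, then 1 uM final doxycycline 2 h later; signal read after 16 h incubation.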

[9] = qHTS assay to identify small molecule agonists of the AP-1 signaling pathway - cell viability counter screen (AID 1159525); further: nearly all actives have a fitted effect of over 55% in size
Summary of the method: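 AP-1-bla ME-180 cells in Opti-MEM with 0.5% dialyzed FBS, compound exposure 5 h at 37 C in 15-point titration. Viability read in the same wells as ATP content by CellTiter-Glo luminescence, normalised to tetra-n-octylammonium bromide and DMSO controls.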

[10] = qHTS assay to identify small molecule agonists of the AP-1 signaling pathway (AID 1159526); further: on the % scale 0 is the no-effect control and ±100 the full control effect

Cc1nc2n(c(=O)c1CCN1CCC(C(=O)c3ccc(F)cc3)CC1)CCS2
inactive: outcome [1] | outcome [2] | outcome [3] | outcome [4] | outcome [5] | outcome [6] | outcome [7] | outcome [8] | outcome [9] | outcome [10]

CC1(N)CCC(C(C)(C)N)CC1 (configuration not stated)
inactive: outcome [1] | outcome [2] | outcome [3] | outcome [4] | outcome [5] | outcome [6] | outcome [7] | outcome [8] | outcome [9] | outcome [10]

CNC(=O)NC
inactive: outcome [1] | outcome [3] | outcome [4] | outcome [5] | outcome [6] | outcome [7] | outcome [8] | outcome [9] | outcome [10]

CCC(C)N (configuration not stated)
inactive: outcome [1] | outcome [2] | outcome [3] | outcome [4] | outcome [5] | outcome [6] | outcome [7] | outcome [8] | outcome [9] | outcome [10]

COC(=O)CCC(=O)O
inactive: outcome [1] | outcome [2] | outcome [3] | outcome [4] | outcome [5] | outcome [6] | outcome [7] | outcome [8] | outcome [9] | outcome [10]

FC(F)(F)/C(=N\OCC1OCCO1)c1ccc(Cl)cc1
inactive: outcome [1] | outcome [2] | outcome [3] | outcome [4] | outcome [5] | outcome [6] | outcome [7] | outcome [8] | outcome [9] | outcome [10]

CCCCCCCCC(=O)OCC
inactive: outcome [1] | outcome [2] | outcome [3] | outcome [4] | outcome [5] | outcome [6] | outcome [7] | outcome [8] | outcome [9] | outcome [10]

O=CN1CCOCC1
inactive: outcome [1] | outcome [2] | outcome [3] | outcome [4] | outcome [5] | outcome [6] | outcome [7] | outcome [8] | outcome [9] | outcome [10]

Nc1ccc(C(=O)OCC(O)CO)cc1 (configuration not stated)
inactive: outcome [1] | outcome [3] | outcome [4] | outcome [5] | outcome [6] | outcome [7] | outcome [8] | outcome [9] | outcome [10]

O=C1NC2NC(=O)NC2N1 (configuration not stated)
inactive: outcome [1] | outcome [3] | outcome [4] | outcome [5] | outcome [6] | outcome [7] | outcome [8] | outcome [9] | outcome [10]

CCCOCCOCCOCCO
inactive: outcome [1] | outcome [2] | outcome [3] | outcome [4] | outcome [5] | outcome [6] | outcome [7] | outcome [8] | outcome [9] | outcome [10]

CC(=O)Nc1ncc([N+](=O)[O-])s1
inactive: outcome [1] | outcome [2] | outcome [3] | outcome [4] | outcome [5] | outcome [6] | outcome [7] | outcome [8] | outcome [9] | outcome [10]

Nc1cc(C(=O)O)ccc1Cl
inactive: outcome [1] | outcome [2] | outcome [3] | outcome [4] | outcome [5] | outcome [6] | outcome [7] | outcome [8] | outcome [9] | outcome [10]

O=S1(=O)CCCC1
inactive: outcome [1] | outcome [2] | outcome [3] | outcome [4] | outcome [5] | outcome [6] | outcome [7] | outcome [8] | outcome [9] | outcome [10]

CCCCCCCCCCC
inactive: outcome [1] | outcome [2] | outcome [3] | outcome [4] | outcome [5] | outcome [6] | outcome [7] | outcome [8] | outcome [9] | outcome [10]

CC(C)CCCC(C)CC=O (configuration not stated)
inactive: outcome [1] | outcome [2] | outcome [3] | outcome [4] | outcome [5] | outcome [6] | outcome [7] | outcome [8] | outcome [9] | outcome [10]

BrC/C=C/CBr
inactive: outcome [1] | outcome [2] | outcome [3] | outcome [4] | outcome [5] | outcome [6] | activity, negative = cytotoxicity [7] -4.58% [at 19 µM] | activity change, negative = inhibition [8] -16.8% [at 19 µM] | viability change, negative = cytotoxic [9] 1.78% [at 15.8 µM] | activation [10] -6.33% [at 15.8 µM]

O=P(O)(O)OCC(O)CO (configuration not stated)
inactive: outcome [1] | outcome [2] | outcome [3] | outcome [4] | outcome [5] | outcome [6] | outcome [7] | outcome [8] | outcome [9] | outcome [10]

C[N+](C)(C)CC(O)CCl (configuration not stated)
inactive: outcome [1] | outcome [2] | outcome [3] | outcome [4] | outcome [5] | outcome [6] | outcome [7] | outcome [8] | outcome [9] | outcome [10]

COc1ccc(N=Nc2cc(C)c(N=Nc3ccc(S(=O)(=O)O)cc3)cc2OC)cc1
inactive: outcome [1] | outcome [2] | outcome [3] | outcome [4] | outcome [5] | outcome [6] | outcome [7] | outcome [8] | outcome [9] | outcome [10]

O=C(c1ccc2c(c1)C(=O)OC2=O)c1ccc2c(c1)C(=O)OC2=O
inactive: outcome [1] | outcome [2] | outcome [3] | outcome [4] | outcome [5] | outcome [6] | outcome [7] | outcome [8] | outcome [9] | outcome [10]

CC(C)(c1ccc(Oc2ccc3c(c2)C(=O)OC3=O)cc1)c1ccc(Oc2ccc3c(c2)C(=O)OC3=O)cc1
inactive: outcome [1] | outcome [2] | outcome [3] | outcome [4] | outcome [5] | outcome [6] | outcome [7] | outcome [8] | outcome [9] | outcome [10]

CCCCC/C=C/CC(=O)OC
inactive: outcome [1] | outcome [2] | outcome [3] | outcome [4] | outcome [5] | outcome [6] | outcome [7] | outcome [8] | outcome [9] | outcome [10]

CCC(=O)c1ccc(O)cc1
inactive: outcome [1] | outcome [2] | outcome [3] | outcome [4] | outcome [5] | outcome [6] | outcome [7] | outcome [8] | outcome [9] | outcome [10]

CCCCC(=O)N(C)C
inactive: outcome [1] | outcome [2] | outcome [3] | outcome [4] | outcome [5] | outcome [6] | outcome [7] | outcome [8] | outcome [9] | outcome [10]
